Each structure is given as a SMILES string. Records with an inconclusive call do not appear. Active and inactive are the calls of the source. How the source made its calls: active means hit-call score of the fitted dose curve at least 0.9, where 1 is the maximum; inconclusive means response in the unintended direction; inactive means score below 0.9.

human Matrix Metalloproteinase-1 (MMP1), MMP1 (gene 4312), sequence (P03956 whole entry, looked up): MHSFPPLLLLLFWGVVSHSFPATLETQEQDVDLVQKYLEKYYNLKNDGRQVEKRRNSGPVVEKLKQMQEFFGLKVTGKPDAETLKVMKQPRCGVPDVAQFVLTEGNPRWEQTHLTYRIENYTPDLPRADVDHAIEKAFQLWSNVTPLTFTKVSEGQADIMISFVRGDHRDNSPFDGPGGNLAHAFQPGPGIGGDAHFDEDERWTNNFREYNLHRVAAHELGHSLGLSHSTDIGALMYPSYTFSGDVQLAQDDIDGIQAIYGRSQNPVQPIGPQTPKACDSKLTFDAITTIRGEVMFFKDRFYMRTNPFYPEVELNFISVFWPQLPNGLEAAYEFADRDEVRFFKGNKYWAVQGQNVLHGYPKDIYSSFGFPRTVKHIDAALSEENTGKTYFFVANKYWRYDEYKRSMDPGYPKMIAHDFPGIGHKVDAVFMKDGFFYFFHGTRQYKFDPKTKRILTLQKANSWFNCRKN
human MAP Kinase-Activated Protein Kinase 2 (MAPKAPK2), MAPKAPK2 (gene 9261), sequence (P49137 whole entry, looked up): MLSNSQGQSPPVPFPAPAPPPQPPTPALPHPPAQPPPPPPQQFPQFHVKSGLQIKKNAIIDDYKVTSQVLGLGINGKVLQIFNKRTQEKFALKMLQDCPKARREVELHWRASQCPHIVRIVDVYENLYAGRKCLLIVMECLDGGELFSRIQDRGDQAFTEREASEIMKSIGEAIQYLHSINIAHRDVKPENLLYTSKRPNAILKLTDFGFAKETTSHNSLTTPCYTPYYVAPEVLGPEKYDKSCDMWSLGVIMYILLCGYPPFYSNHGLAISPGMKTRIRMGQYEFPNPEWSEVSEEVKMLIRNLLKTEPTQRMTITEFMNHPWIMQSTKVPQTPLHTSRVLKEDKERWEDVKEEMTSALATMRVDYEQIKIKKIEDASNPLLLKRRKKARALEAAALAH
human Mitogen-Activated Protein Kinase 1 (MAPK 1), MAPK1 (gene 5594), sequence (P28482 whole entry, looked up): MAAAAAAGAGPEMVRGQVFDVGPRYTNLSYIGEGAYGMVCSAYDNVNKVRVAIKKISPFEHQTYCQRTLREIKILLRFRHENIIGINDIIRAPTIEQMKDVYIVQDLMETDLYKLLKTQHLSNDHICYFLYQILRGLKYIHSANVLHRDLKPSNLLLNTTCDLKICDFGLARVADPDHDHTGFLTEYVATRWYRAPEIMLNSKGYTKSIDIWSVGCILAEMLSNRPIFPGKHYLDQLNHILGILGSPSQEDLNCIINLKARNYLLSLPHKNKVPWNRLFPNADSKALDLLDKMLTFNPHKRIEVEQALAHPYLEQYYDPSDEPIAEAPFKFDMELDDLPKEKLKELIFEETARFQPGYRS
Mitogen-activated protein kinase 3 (Homo sapiens), sequence (P27361 whole entry, looked up): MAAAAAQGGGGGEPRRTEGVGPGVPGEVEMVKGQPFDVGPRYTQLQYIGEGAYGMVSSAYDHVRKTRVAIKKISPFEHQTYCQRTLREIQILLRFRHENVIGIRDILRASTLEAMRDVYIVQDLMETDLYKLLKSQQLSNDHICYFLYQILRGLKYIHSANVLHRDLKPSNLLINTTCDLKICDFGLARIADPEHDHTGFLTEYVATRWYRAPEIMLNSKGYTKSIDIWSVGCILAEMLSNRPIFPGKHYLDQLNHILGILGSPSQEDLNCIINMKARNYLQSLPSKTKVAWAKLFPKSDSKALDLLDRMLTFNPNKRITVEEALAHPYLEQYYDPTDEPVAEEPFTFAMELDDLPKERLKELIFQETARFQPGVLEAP

One assay deals with human LYN Proto-Oncogene, Src family Tyrosine Kinase (LynA), LYN (gene 4067) (UniProt P07948). The experiment in a line: NVS_ENZ_hLynA: NovaScreen (NVS) Enzymatic Assay for human LYN Proto-Oncogene, Src family Tyrosine Kinase (LynA) (AID 2283173). A digest of the protocol: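 Recombinant kinase with fluorescent substrate; product separated from substrate by electrophoretic mobility shift and read 1 h after dosing. Duplicate screen at 25 uM, then concentration-response up to 50 uM; activity scored as signal loss against DMSO.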
human LYN Proto-Oncogene, Src family Tyrosine Kinase (LynA), LYN (gene 4067), sequence (P07948 whole entry, looked up): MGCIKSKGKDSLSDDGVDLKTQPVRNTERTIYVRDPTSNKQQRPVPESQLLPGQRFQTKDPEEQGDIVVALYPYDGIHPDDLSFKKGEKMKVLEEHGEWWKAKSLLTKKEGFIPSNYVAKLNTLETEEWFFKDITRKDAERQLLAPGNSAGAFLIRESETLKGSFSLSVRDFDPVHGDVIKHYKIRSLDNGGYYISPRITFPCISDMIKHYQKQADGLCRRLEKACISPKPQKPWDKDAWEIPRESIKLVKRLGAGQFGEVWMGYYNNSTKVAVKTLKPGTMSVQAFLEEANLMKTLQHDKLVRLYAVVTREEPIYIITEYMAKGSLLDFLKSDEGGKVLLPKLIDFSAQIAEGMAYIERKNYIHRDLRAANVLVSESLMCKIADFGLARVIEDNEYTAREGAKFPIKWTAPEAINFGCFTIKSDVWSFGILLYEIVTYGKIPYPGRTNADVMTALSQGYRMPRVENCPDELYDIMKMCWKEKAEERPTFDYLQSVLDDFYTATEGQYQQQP
Take `c1ccc(NNc2ccccc2)cc1`: the result was inactive. Regarding `CN(C)C(=O)Nc1ccc(Cl)cc1`, the compound was classed as inactive. On to `Clc1ccc(Cl)c(Cl)c1`, for which the outcome was inactive.

For the next assay, the target named is human Mitogen-Activated Protein Kinase 1 (MAPK 1), MAPK1 (gene 5594) (UniProt P28482). The experiment in a line: NVS_ENZ_hMAPK1: NovaScreen (NVS) Enzymatic Assay for human Mitogen-Activated Protein Kinase 1 (MAPK 1) (AID 2283175). A digest of the protocol:
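Cell-free recombinant human MAPK1 enzymatic assay, fluorescence/electrophoretic mobility shift read at 1 h; loss of signal vs DMSO. Primary screen in duplicate at 25 uM; actives (e.g. ≥30% inhibition) run as concentration-response up to 50 uM.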
`O=[N+]([O-])c1ccc(Oc2ccc(Cl)cc2Cl)cc1`: the compound was classed as inactive. `COC(=O)Nc1nc2ccccc2[nH]1`: the concentration at half-maximal activity (AC50) is 46.7 µM (active). As for `O=C(Nc1ccccc1)c1ccccc1I`, the call was inactive. Still for that read-out and setting: in the case of `CN(C)C(=O)Nc1ccc(Cl)cc1` it was “inactive”; in that of `O=C(Oc1ccc(Br)cc1)N1CCN2CCC1CC2`, “inactive”.

The next assay addresses Mitogen-activated protein kinase 3 (Homo sapiens) (UniProt P27361). Put plainly: NVS_ENZ_hMAPK3: NovaScreen (NVS) Enzymatic Assay for human Mitogen-Activated Protein Kinase 3 (MAPK 3) (AID 2283177). A digest of the protocol: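 Cell-free enzymatic assay with recombinant protein and specific substrate; fluorescence and electrophoretic mobility shift read-out 1 h after dosing. Primary screen duplicate at 25 uM; actives then run in concentration-response up to 50 uM, loss of signal versus DMSO.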
On to `C[C@]12C=CC3=C4CCC(=O)C=C4CC[C@H]3[C@@H]1CC[C@@H]2O`, for which the result was inactive. On the same count and under the same terms, with `COc1cc(C=O)cc2c1[C@H](COC(N)=O)[C@]1(OC(C)=O)ON2C[C@H]2[C@@H]1N2C(C)=O` the entry was “inactive”. On the same count and under the same terms, in the case of `CCNS(=O)(=O)C(F)(F)C(F)(F)C(F)(F)C(F)(F)C(F)(F)C(F)(F)C(F)(F)C(F)(F)F` it was “inactive”.

The next assay has as its target human MAP Kinase-Activated Protein Kinase 2 (MAPKAPK2), MAPKAPK2 (gene 9261) (UniProt P49137). The experiment in a line: NVS_ENZ_hMAPKAPK2: NovaScreen (NVS) Enzymatic Assay for human MAP Kinase-Activated Protein Kinase 2 (MAPKAPK2) (AID 2283178). The protocol: NVS_ENZ_hMAPKAPK2 is a biochemical, single-readout assay that uses extracted gene-proteins in a cell-free assay. Measurements were taken 1 hour after chemical dosing in a 384-well plate.NVS_ENZ_hMAPKAPK2 is one of one assay component(s) measured or calculated from the NVS_ENZ_hMAPKAPK2 assay. It is designed to make measurements of enzyme activity, a form of enzyme reporter, as detected with fluorescence intensity signals by Fluorescence and electrophoretic mobility shift technology.Data from the assay component NVS_ENZ_hMAPKAPK2 was analyzed into 1 assay endpoint. This assay endpoint, NVS_ENZ_hMAPKAPK2, was analyzed in the positive analysis fitting direction relative to DMSO as the negative control and baseline of activity. Using a type of enzyme reporter, loss-of-signal activity can be used to understand changes in the enzymatic activity as they relate to the gene MAPKAPK2. Furthermore, this assay endpoint can be referred to as a primary readout, because this assay has produced multiple assay endpoints where this one serves a enzymatic activity function. To generalize the intended target to other relatable targets, this assay endpoint is annotated to the kinase intended target family, where the subfamily is serine/threonine kinase.
Binding assays used specific radioligands (tritiated, iodinated) with non-radioactive competitive displacement ligands in agonist or antagonist protocols (as indicated) and various reference compounds and inhibitors to titrate specific binding to receptors and transporters. Most enzyme assays (CYPs, kinases, phosphatases, proteases, HDACs) used recombinant protein and specific substrates (fluorescence mostly, some colorimetric and radioactive) and inhibitors, followed by a biochemical separation of substrate and product. All assays for the biochemical HTS were initially run in duplicate at a single concentration (10 uM for CYP450 assays and 25 uM for all others). Assay-chemical combinations meeting a pre-defined threshold (e.g., 30% inhibition and other criteria defined below) were then run in singleton concentration-response format with maximum concentration of 20 uM for CYPs and 50 uM for all others. Each assay was run with positive and negative controls, and concurrent controls on every plate. The follow-up (secondary) screen tested active chemical-pairs in concentration series, as well as a few additional assays not tested in the primary screen, some selected negative inactives, and several cases re-run in the concentration series for confirmatory purposes.
As to `CC(C)N(Cc1ccccc1)C(=O)C(C)(C)C`, the result was inactive.

For the compound `CCCSC(=O)N(CCC)CCC`, the compound was called inactive. With `CCN(CC)N=O`, the compound was classed as inactive.

`O=C(Oc1ccc(Br)cc1)N1CCN2CCC1CC2`: the compound was called inactive. In the case of `Nc1ccc(Cl)cc1N`, the result was inactive.

Another assay concerns the target human Matrix Metalloproteinase-1 (MMP1), MMP1 (gene 4312) (UniProt P03956). The experiment in a line: NVS_ENZ_hMMP1: NovaScreen (NVS) Enzymatic Assay for human Matrix Metalloproteinase-1 (MMP1) (AID 2283181). A digest of the protocol: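 Human MMP1 enzyme activity measured by fluorescence 1 h after dosing, cell-free, with a specific substrate. Screened in duplicate at 25 uM; hits (e.g. 30% inhibition) run in concentration-response up to 50 uM; loss of signal versus DMSO.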
Turning to `O=[N+]([O-])c1ccc(Oc2ccc(Cl)cc2Cl)cc1`, the result was inactive. For the compound `Oc1ccccc1Cl`, the compound was classed as inactive. The same measure, in the same setting: with `CCOc1cccc(C2(N3CCN(c4ccccc4)CC3)CCC(C)CC2)c1` (stereo unspecified) the entry was “inactive”. Regarding `COP(=S)(OC)SCN1C(=O)c2ccccc2C1=O`, the AC50 is 11.7 µM (active). On to `Nc1ccc(N=Nc2ccccc2)cc1`, for which the concentration at half-maximal activity (AC50) was 16.9 µM (active).

Broadly, the AC50 is the concentration giving half of the maximal activity seen.
